Measurements reported in PubChem BioAssay (NCI).
The panel holds about 83,000 compounds, 20% with a hit somewhere; the sample as a whole holds those more often.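 The test compound was applied at a single concentration to cells in 96-well plates for 48 hours, and percent growth was recorded.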 Values without a mark were called inactive. The source made the active and inactive calls. The calls were made as follows: active = growth percent below 10; inactive = the rest.

What was measured:
Assay in all cases: NCI-60 one-dose screen, 48 h (100 = growth as untreated, 0 = no growth, -100 = all killed)
Settings in all cases: 10 µM unless noted
[1] = test system: DU-145 prostate
[2] = test system: K-562 leukemia
[3] = test system: MALME-3M melanoma
[4] = test system: MDA-MB-231 breast
[5] = test system: RXF 393 renal
[6] = test system: SF-268 CNS
[7] = test system: SF-539 CNS
[8] = test system: UACC-257 melanoma
[9] = test system: M14 melanoma
[10] = test system: HCT-15 colon
[11] = test system: HT29 colon
[12] = test system: SNB-75 CNS
[13] = test system: SNB-19 CNS
[14] = test system: U251 CNS
[15] = test system: PC-3 prostate
[16] = test system: SK-MEL-5 melanoma
[17] = test system: LOX IMVI melanoma
[18] = test system: SK-MEL-28 melanoma
[19] = test system: UACC-62 melanoma

SMILES | growth [1] | growth [2] | growth [3] | growth [4] | growth [5] | growth [6] | growth [7] [%] | growth [8] [%] | growth [9] | growth [10] | growth [11] [%] | growth [12] | growth [13] | growth [14] | growth [15] [%] | growth [16] | growth [17] | growth [18] [%] | growth [19]
CCc1ccc(Nc2ncnc3c2cnn3-c2cccc(Br)c2)cc1 | 104% | 106% | 99% | 103% | 100% | 98% | 102 | 88.6 | 98.6% | 101% | 108 | 78.4% | 95.3% | 94.3% | 94.9 | 96.6% | 96.3% | 107 | –
C#CC[C@@H]1C[C@]2(C)[C@H]3CC=C4[C@H]5CC(C)(C)CC[C@]5(C(=O)NCCCCN)CC[C@@]4(C)[C@]3(C)CC[C@H]2C(C)(C)[C@H]1OC(C)=O | -47.9% (active) | -30% (active) | 85% | -58.6% (active) | -43.3% (active) | 89.4% | 86.9 | 111 | 2.23% (active) | 8.51% (active) | – | -79.9% (active) | 6.48% (active) | -77.9% (active) | 27 | 93.9% | -70.2% (active) | 102 | 106%
N=c1n(Cc2ccccc2)c(N)cc(=O)n1Cc1ccccc1 | -19.6% (active) | 21% | 23.3% | 83% | -15.5% (active) | 2.59% (active) | 12.5 | 43.8 | 84.6% | 45.8% | – | 36.6% | 52.8% | 25.4% | 37.5 | 2.83% (active) | 14.2% | 60.8 | 33.8%
O=NN(CC(=O)NNc1ccccc1)CC(=O)NNc1ccccc1 | 68.7% | 11.8% | 102% | 58.7% | 84.9% | 59.7% | 72 | 95.4 | 33.1% | 33.7% | 69.2 | 90.8% | 96.2% | – | 58.8 | 90.5% | 7.04% (active) | 95.5 | 3.99% (active)
CCNC(=S)N(Cc1ccccc1)Cc1ccccc1 | 124% | 100% | 105% | 116% | 126% | 116% | 104 | 98.7 | 108% | 111% | 98.8 | 103% | 123% | – | 95.3 | 101% | 112% | 110 | 91.7%
CCOP(=O)(O)OP(=O)(O)OCC | 105% | 89% | 98.1% | 112% | 118% | 100% | 105 | 105 | 100% | 98.5% | – | 81.3% | 106% | 105% | 104 | 113% | 92.7% | 108 | 106%
COc1ccc2[nH]c(O)c(/C=c3/ccc4c(c3)N=C(c3ccc(F)cc3)N=4)c2c1 | 67.6% | 57.7% | -18.6% (active) | 83.2% | 11.5% | 83.2% | 80.3 | 82.5 | 68.4% | 50.1% | 84.5 | -12.3% (active) | 87.1% | – | 47.4 | 61.5% | 16.3% | 72.7 | 90.1%
